Our source for the outcome and AC50 values is PubChem BioAssay (EPA / NIEHS).

Assay [1] is described as follows: ACEA_ER_80hr: ACEA Biosciences xCELLigence Real-Time Cell Analysis on Estrogen Receptor Agonism for Proliferation (AID 2282667; active = hit-call score of the fitted dose curve at least 0.9, where 1 is the maximum). The following applies: T47D proliferation, impedance (xCELLigence), 80 h. In outline:
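T-47D cells monitored by electrical impedance (xCELLigence) with compound present throughout; 80 h timepoint, positive-direction fitting versus DMSO. Eight-point 1:4 dilutions from 100 uM final, duplicate plates.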

A short description of assay [2]: APR_HepG2_CellCycleArrest_24hr: Apredica 24-hour HepG2 Assay for Cell Cycle Arrest (AID 2282905).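 Note: cell cycle arrest scored as ratio of 2N to 4N nuclear DNA content.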 The following applies: imaging, actives raise or lower the signal. In outline:
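Readout: Hoechst 33342 nuclear DNA content by high-content fluorescent imaging, six images/well, 20x. Human HepG2 liver cells, 24 hr compound exposure, 0.39–200 uM, final DMSO 0.5% v/v. Gain or loss fitted relative to DMSO baseline.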

A short description of assay [3]: APR_HepG2_NuclearSize_24hr: Apredica 24-hour HepG2 Assay for Nuclear Size (AID 2282907). To be noted: high-content imaging, actives raise or lower the signal. In outline:
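Read-out: nuclear diameter from Hoechst 33342 (2 ug/mL) imaging of fixed HepG2 cells, 20x, six fields/well. Compounds ran at 0.39–200 uM for 24 hr, 0.5% DMSO final. Gain or loss was fitted bidirectionally relative to the DMSO baseline.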

A short description of assay [4]: APR_HepG2_CellLoss_24hr: Apredica 24-hour HepG2 Assay for Cell Loss (AID 2282908).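 For AC50: fit in both directions so a hit may be cell loss or gain.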 The following applies: high-content imaging. The method, boiled down:
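Read-out: Hoechst 33342-stained nuclei counted by automated fluorescence imaging after formaldehyde fixation and Triton permeabilization. Ten concentrations, 0.39 to 200 uM, duplicate wells, 0.5% DMSO final. Gain or loss of signal fitted relative to DMSO baseline.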

Assay [5] is described as follows: APR_HepG2_MicrotubuleCSK_24hr: Apredica 24-hour HepG2 Assay for Microtubule CSK Stabilty (AID 2282909). The following applies: HepG2 microtubule cytoskeleton imaging, actives raise or lower the signal. In outline:
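Read-out: alpha-tubulin immunofluorescence intensity by automated high-content imaging of fixed HepG2 cells after 24 h compound treatment. Ten concentrations, 0.39 to 200 uM, in duplicate; DMSO 0.5% v/v. Taxol positive control; DMSO-normalized bidirectional curve fitting.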

Assay [6] can be described thus: APR_HepG2_MitoticArrest_24hr: Apredica 24-hour HepG2 Assay for Mitotic Arrest (AID 2282910). The following applies: high-content imaging, actives raise or lower the signal. The method, boiled down: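 HepG2, 24 hr dosing, 0.39–200 uM, 0.5% DMSO final. Formaldehyde-fixed, Triton-permeabilised, anti-phospho-histone H3 plus Hoechst. ArrayScan imaging at 20x; bidirectional fit vs DMSO baseline.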

A short description of assay [7]: APR_HepG2_MitoMembPot_24hr: Apredica 24-hour HepG2 Assay for Mitochondrial Membrane Potential (AID 2282911). The following applies: imaging, actives raise or lower the signal. In outline:
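HepG2 cells exposed 24 h to 0.39–200 uM compounds in duplicate, 0.5% v/v DMSO final. MitoTracker Red CMXRos 250 nM loaded 30 min before formaldehyde fixation; high-content imaging at 20x, bidirectional fit versus DMSO.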

A short description of assay [8]: APR_HepG2_MitoMass_24hr: Apredica 24-hour HepG2 Assay for Mitochondrial Mass (AID 2282912). To be noted: high-content imaging, actives raise or lower the signal. The method, boiled down:
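HepG2, 24 hr dosing, 10 concentrations 0.39–200 uM in duplicate, DMSO 0.5% final. MitoTracker Red CMXRos 250 nM, 30 min pre-fix; 3.7% formaldehyde fix. Imaging-based fluorescence intensity; gain/loss fit vs DMSO baseline.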

Assay [9] in a line: APR_HepG2_CellCycleArrest_72hr: Apredica 72-hour HepG2 Assay for Cell Cycle Arrest (AID 2282914). The following applies: high-content imaging, actives raise or lower the signal. The method, boiled down: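 HepG2 cells exposed 72 h in duplicate to 0.39–200 uM compound, 0.5% DMSO final. Formaldehyde-fixed, Hoechst 33342-stained nuclei imaged at 20x, six fields per well; DNA content per valid cell quantified by cell-cycle image analysis, bidirectional fit versus DMSO.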

The nature of assay [10]: APR_HepG2_CellLoss_72hr: Apredica 72-hour HepG2 Assay for Cell Loss (AID 2282915). The following applies: high-content imaging. In outline: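 HepG2 cells exposed 72 h to compound at 0.39–200 uM (10 concentrations, duplicate) in 0.5% DMSO. Fixed with 3.7% formaldehyde and Hoechst 33342-stained. Imaged at 20x; nuclear count gives cell number, fitted bidirectionally versus DMSO.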

Assay [11] in a line: APR_HepG2_P-H2AX_72hr: Apredica 72-hour HepG2 Assay for H2AX Phosphorylation (AID 2282916).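 Note: phospho-histone H2A.x immunostain intensity per cell marking DNA damage.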 The following applies: imaging, actives raise or lower the signal. In outline:
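Readout: phospho-H2A.x immunofluorescence (FITC secondary) plus Hoechst nuclear stain, high-content imaging at 20x, six fields/well. HepG2, 72 hr compound exposure, 0.39–200 uM, final DMSO 0.5% v/v. Gain or loss fitted relative to DMSO baseline.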

A short description of assay [12]: APR_HepG2_MitoMembPot_72hr: Apredica 72-hour HepG2 Assay for Mitochondrial Membrane Potential (AID 2282917). To be noted: imaging, actives raise or lower the signal. In outline: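 HepG2 cells dosed 72 hr with compound at 0.39–200 uM in duplicate, 0.5% v/v DMSO final. Mitochondria stained with 250 nM MitoTracker Red CMXRos for 30 min before formaldehyde fixation, imaged by high-content fluorescence; bidirectional fit versus DMSO.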

A short description of assay [13]: APR_HepG2_MitoticArrest_72hr: Apredica 72-hour HepG2 Assay for Mitotic Arrest (AID 2282918). To be noted: high-content imaging, actives raise or lower the signal. The method, boiled down:
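HepG2 cells treated 72 h at 0.39–200 uM, 0.5% DMSO final; formaldehyde-fixed, stained with Hoechst 33342 and phospho-histone H3 antibody, imaged by high-content fluorescence; bidirectional fit versus DMSO.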

Assay [14] in a line: APR_HepG2_MicrotubuleCSK_72hr: Apredica 72-hour HepG2 Assay for Microtubule CSK Stabilty (AID 2282919). To be noted: HepG2 microtubule cytoskeleton, high-content imaging, actives raise or lower the signal. The method, boiled down:
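HepG2, 72 hr cmpd exposure, 0.39–200 uM (10 pts, duplicate), 0.5% DMSO. 3.7% formaldehyde fix, 0.5% Triton perm, anti-alpha-tubulin/Cy5 plus Hoechst. HCS fluorescence intensity; bidirectional fit vs DMSO baseline; taxol as positive control.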

Assay [15] is described as follows: APR_HepG2_P-H2AX_24hr: Apredica 24-hour HepG2 Assay for H2AX Phosphorylation (AID 2282920). The following applies: high-content imaging, actives raise or lower the signal. The method, boiled down: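 HepG2 cells dosed 24 h at 0.39–200 uM (10 points, duplicate, 0.5% DMSO final). Formaldehyde-fixed and permeabilized, then immunostained for phospho-H2A.x with Hoechst. Fluorescence quantified by high-content imaging, fitted bidirectionally versus DMSO.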

Assay [16] in a line: APR_HepG2_StressKinase_72hr: Apredica 72-hour HepG2 Assay for Stress Kinase (AID 2282921). The following applies: HepG2 stress kinase (phospho-c-Jun) imaging, actives raise or lower the signal. In outline: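 Phospho-c-Jun immunofluorescence measured by high-content imaging at 20x, six fields per well; bidirectional curve fitting against DMSO as baseline. Dosing: 0.39–200 uM, 72 h, 0.5% DMSO final.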

Assay [17] in a line: APR_HepG2_MitoMass_72hr: Apredica 72-hour HepG2 Assay for Mitochondrial Mass (AID 2282924).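 Note: MitoTracker Red CMXRos stain intensity per cell imaged as mitochondrial mass.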 The following applies: high-content imaging, actives raise or lower the signal. In outline: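 Read-out: MitoTracker Red fluorescence intensity from automated imaging (20x, six fields per well) in human HepG2 liver cells. Dosing ran 72 hr, 0.39–200 uM, 0.5% DMSO; bidirectional curve fitting versus DMSO baseline.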

Assay [18] can be described thus: APR_HepG2_p53Act_24hr: Apredica 24-hour HepG2 Assay for p53 Activation (AID 2282913).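 Note: p53 protein immunofluorescence averaged per cell in HepG2 with Hoechst nuclei.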 To be noted: high-content imaging, actives raise or lower the signal. The method, boiled down: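 HepG2 cells exposed 24 h to compounds at 0.39–200 uM in duplicate, 0.5% v/v DMSO final; fixed, permeabilized, stained with anti-p53 antibody and Hoechst 33342; fluorescence imaging; bidirectional curve fit versus DMSO.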

The nature of assay [19]: APR_HepG2_p53Act_72hr: Apredica 72-hour HepG2 Assay for p53 Activation (AID 2282923).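 Note: average cellular p53 protein immunofluorescence intensity in HepG2 cells.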 To be noted: high-content imaging, actives raise or lower the signal. In outline: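 Readout: p53 immunofluorescence quantified by automated high-content imaging at 20x, six fields per well, nuclei located via Hoechst. Dosing ran 72 hr over ten concentrations from 0.39 to 200 uM; bidirectional curve fitting against DMSO baseline.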

Results filed as inconclusive are left out. Activity calls are given as the source filed them. Rule for the calls, unless noted: active = hit-call score of the fitted dose curve at least 0.9, where 1 is the maximum; inactive = score below 0.9.

Consider `CN1CCC[C@H]1c1cccnc1`, for which the molecule was called inactive in assay [1], in assay [2], in assay [3], in assay [4], in assay [5] and in assay [6]. The call in [7], in assay [8], in assay [9], in assay [10], in assay [11] and in [12] was inactive. Also, the result in [13], in assay [14], in assay [15], in assay [16] and in assay [17] was inactive.
Turning to `CC(C)(C)c1cccc(C(C)(C)C)c1O`, the result in assay [1], in [2], in [3], in assay [5], in assay [6] and in assay [11] was inactive. Besides, the molecule was classed as inactive in assay [13], in [14], in assay [16], in [19] and in assay [17]. The AC50 in assay [4] is 111 µM (active); in [7], 110 µM (active); in assay [8] it was 96.1 µM (active); in assay [18], 100 µM (active); in assay [9], 112 µM (active); in assay [10], 113 µM (active). In addition, the results for the AC50 in assay [12] and in [15] were 100 µM (active) and 57.3 µM (active), respectively.
Take `CCCCCCCCCCCCN1CCCC1=O`: the molecule was classed as inactive in assay [1], in assay [5], in assay [7], in assay [18] and in assay [12]. The AC50 in assay [2] was 53.5 µM (active); in assay [3] it was 75.3 µM (active); in [4], 47.4 µM (active); in assay [6], 68.7 µM (active); in assay [8], 51 µM (active); in [9] it was 42.6 µM (active). Besides, the AC50 in assay [10] was 72.4 µM (active); in assay [11], 58.6 µM (active); in assay [13] it was 62.4 µM (active); in [14], 53.3 µM (active); in assay [15] it was 67.2 µM (active); in assay [16], 67.5 µM (active). Besides, the results for the AC50 in assay [19] and in [17] were 61.3 µM (active) and 109 µM (active), respectively.
For the molecule `O=C(OCCOCCOC(=O)c1ccccc1)c1ccccc1`, the call in assay [1], in [2], in [3], in assay [4], in assay [5] and in assay [6] was inactive. Besides, the result in [7], in assay [8], in assay [18], in [9], in [10] and in [11] was inactive. Besides, the molecule was classed as inactive in assay [12], in assay [13], in [14], in assay [15], in [16] and in [19]. Besides, the call in [17] was inactive.
As for `c1ccc2c(c1)Cc1ccccc1-2`, the molecule was called inactive in assay [1], in assay [2], in [3], in [4], in [5] and in assay [6]. Further, the result in assay [7], in [8], in assay [18], in assay [9], in assay [10] and in [11] was inactive. For the same molecule, the result in assay [12], in assay [13], in assay [14], in [15], in [16] and in assay [19] was inactive. Further, the molecule was classed as inactive in assay [17].
For `CCCCCCCC(=O)O`, the outcome in assay [1], in assay [2], in [3], in assay [4], in assay [5] and in assay [6] was inactive. For the same molecule, the result in [8], in assay [18], in assay [9], in [10], in assay [11] and in assay [12] was inactive. Further, the outcome in [13], in assay [14], in [15], in assay [16], in assay [19] and in [17] was inactive. In addition, the AC50 in [7] was 0.0327 µM (active).
For the molecule `OCCC(F)(F)C(F)(F)C(F)(F)C(F)(F)C(F)(F)C(F)(F)C(F)(F)C(F)(F)F`, the result in [1], in assay [7], in assay [12], in [14] and in [16] was inactive. Moreover, the AC50 was 17.6 µM (active) in [2]; 75 µM (active) in [3]; 27.8 µM (active) in assay [4]; 23.1 µM (active) in assay [5]; 24.1 µM (active) in [6]; 29.9 µM (active) in [8]. In addition, the half-maximal activity concentration (AC50) in assay [18] is 25.1 µM (active); in [9], 14.7 µM (active); in assay [10], 34.8 µM (active); in assay [11], 29.7 µM (active); in [13] it was 21.8 µM (active); in [15], 26.8 µM (active). For the same molecule, the AC50 in assay [19] was 29.5 µM (active); in [17], 102 µM (active).

Broadly, the AC50 is the concentration at which the activity in the assay is half-maximal.
